From PubChem BioAssay AID1159580 (chemical genetic matrix, 2015)
Among all 5,500 compounds or so, about 2,000 (36%) were called active. Not shown: some 18% with an inconclusive outcome. No stated cut-off is given here; in the data, active means normalized growth mostly below about 0.91 (no sharp cut-off); inconclusive means no clear call, values can overlap the other calls; inactive means mostly above about 0.92. Some of the results follow.

Experiment: chemical genetic growth profiling, strain panel (AID 1159580);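 further: tested at 20 µM; growth read once vehicle control cultures reached saturation at 30 °C; 1 = growth at the plate median or of vehicle wells; lower values mean less growth of the strain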
Conditions: growth OD

Measured: normalized growth

CC(=O)NCc1c(I)c(NC(C)=O)c(I)c(C(=O)O)c1I
inactive: S. cerevisiae deletion strains, locus YJR075W, strain HOC1, active compounds read low 1.01 | S. cerevisiae deletion strains, locus YKL009W, strain mrt4, active compounds read low 1.1 | S. cerevisiae deletion strains, locus YKL068W, active compounds read low 0.977 | S. cerevisiae deletion strains, locus YKL085W, strain MDH1 (second series), active compounds read low 1.01 | S. cerevisiae deletion strains, locus YKL085W, strain MDH1, active compounds read low 1.01 | S. cerevisiae deletion strains, locus YKL160W, strain elf1, active compounds read low 0.981 | S. cerevisiae deletion strains, locus YKL190W, strain CNB1, active compounds read low 0.997 | S. cerevisiae deletion strains, locus YKR001C, strain vps1, active compounds read low 1 | S. cerevisiae deletion strains, locus YKR026C, strain gcn3, active compounds read low 0.994 | S. cerevisiae deletion strains, locus YKR091W, strain srl3, active compounds read low 0.998 | S. cerevisiae deletion strains, locus YLL001W, strain dnm1, active compounds read low 0.999 | S. cerevisiae deletion strains, locus YLL026W, active compounds read low 0.991 | S. cerevisiae deletion strains, locus YLL041C, strain sdh2, active compounds read low 0.995 | S. cerevisiae deletion strains, locus YLR027C, strain aat2, active compounds read low 1 | S. cerevisiae deletion strains, locus YLR039C, strain RIC1, active compounds read low 1 | S. cerevisiae deletion strains, locus YLR058C, strain SHM2, active compounds read low 0.999 | S. cerevisiae deletion strains, locus YLR102C, strain apc9, active compounds read low 0.993 | S. cerevisiae deletion strains, locus YLR113W, strain HOG1, active compounds read low 1.02 | S. cerevisiae deletion strains, locus YLR221C, strain rsa3, active compounds read low 0.992 | S. cerevisiae deletion strains, locus YLR258W, strain gsy2, active compounds read low 1 | S. cerevisiae deletion strains, locus YLR262C, strain YPT6 (second series), active compounds read low 1 | S. cerevisiae deletion strains, locus YLR262C, strain YPT6, active compounds read low 0.991 | S. cerevisiae deletion strains, locus YLR268W, strain sec22, active compounds read low 0.97 | S. cerevisiae deletion strains, locus YLR320W, strain mms22, active compounds read low 0.978 | S. cerevisiae deletion strains, locus YLR330W, strain CHS5, active compounds read low 0.992 | S. cerevisiae deletion strains, locus YLR342W, strain FKS1 (second series), active compounds read low 1.04 | S. cerevisiae deletion strains, locus YLR342W, strain FKS1, active compounds read low 0.999 | S. cerevisiae deletion strains, locus YLR357W, strain rsc2, active compounds read low 1.01 | S. cerevisiae deletion strains, locus YLR370C, strain arc18, active compounds read low 1 | S. cerevisiae deletion strains, locus YLR371W, strain rom2, active compounds read low 0.99 | S. cerevisiae deletion strains, locus YLR384C, strain iki3, active compounds read low 0.987 | S. cerevisiae deletion strains, locus YLR418C, strain cdc73, active compounds read low 1.02 | S. cerevisiae deletion strains, locus YML016C, strain PPZ1, active compounds read low 1 | S. cerevisiae deletion strains, locus YML032C, strain rad52, active compounds read low 0.998 | S. cerevisiae deletion strains, locus YML120C, strain ndi1, active compounds read low 0.994 | S. cerevisiae deletion strains, locus YML124C, strain tub3, active compounds read low 1 | S. cerevisiae deletion strains, locus YMR058W, strain fet3, active compounds read low 0.995 | S. cerevisiae deletion strains, locus YMR078C, strain ctf18, active compounds read low 0.984 | S. cerevisiae deletion strains, locus YMR125W, strain sto1, active compounds read low 1.02 | S. cerevisiae deletion strains, locus YMR129W, active compounds read low 1 | S. cerevisiae deletion strains, locus YMR205C, strain PFK2, active compounds read low 1.01 | S. cerevisiae deletion strains, locus YMR223W, strain ubp8, active compounds read low 1.02 | S. cerevisiae deletion strains, locus YMR231W, strain pep5, active compounds read low 0.991 | S. cerevisiae deletion strains, locus YMR263W, strain SAP30, active compounds read low 0.987 | S. cerevisiae deletion strains, locus YMR307W, strain GAS1, active compounds read low 1.08 | S. cerevisiae deletion strains, locus YNL067W, strain RPL9B, active compounds read low 0.987 | S. cerevisiae deletion strains, locus YNL071W, strain lat1, active compounds read low 1 | S. cerevisiae deletion strains, locus YNL128W, strain TEP1, active compounds read low 0.988 | S. cerevisiae deletion strains, locus YNL153C, strain GIM3, active compounds read low 0.999 | S. cerevisiae deletion strains, locus YNL183C, strain NPR1, active compounds read low 0.963 | S. cerevisiae deletion strains, locus YNL209W, strain ssb2, active compounds read low 1 | S. cerevisiae deletion strains, locus YNL233W, strain BNI4, active compounds read low 1.01 | S. cerevisiae deletion strains, locus YNL248C, strain rpa49, active compounds read low 0.996 | S. cerevisiae deletion strains, locus YNL250W, strain rad50, active compounds read low 0.99 | S. cerevisiae deletion strains, locus YNL271C, strain bni1, active compounds read low 0.989 | S. cerevisiae deletion strains, locus YNL298W, strain CLA4, active compounds read low 0.995 | S. cerevisiae deletion strains, locus YNL307C, strain MCK1, active compounds read low 0.997 | S. cerevisiae deletion strains, locus YNL322C, strain KRE1 (second series), active compounds read low 0.989 | S. cerevisiae deletion strains, locus YNL322C, strain KRE1, active compounds read low 0.994 | S. cerevisiae deletion strains, locus YNR049C, strain mso1, active compounds read low 0.996 | S. cerevisiae deletion strains, locus YNR052C, strain pop2, active compounds read low 0.978 | S. cerevisiae deletion strains, locus YOL006C, strain TOP1, active compounds read low 0.981 | S. cerevisiae deletion strains, locus YOL012C, strain htz1 0.964 | S. cerevisiae deletion strains, locus YOL147C, strain pex11, active compounds read low 0.995 | S. cerevisiae deletion strains, locus YOR001W, strain rrp6, active compounds read low 1.01 | S. cerevisiae deletion strains, locus YOR061W, strain CKA2, active compounds read low 1 | S. cerevisiae deletion strains, locus YOR069W, strain VPS5, active compounds read low 0.998 | S. cerevisiae deletion strains, locus YOR070C, strain gyp1, active compounds read low 0.998 | S. cerevisiae deletion strains, locus YOR080W, strain dia2, active compounds read low 0.995 | S. cerevisiae deletion strains, locus YOR083W, strain WHI5, active compounds read low 0.983 | S. cerevisiae deletion strains, locus YOR106W, strain vam3, active compounds read low 0.979 | S. cerevisiae deletion strains, locus YOR136W, strain idh2, active compounds read low 0.999 | S. cerevisiae deletion strains, locus YOR144C, strain elg1, active compounds read low 0.984 | S. cerevisiae deletion strains, locus YOR184W, strain ser1, active compounds read low 0.995 | S. cerevisiae deletion strains, locus YOR231W, strain MKK1, active compounds read low 1.03 | S. cerevisiae deletion strains, locus YOR265W, strain rbl2, active compounds read low 0.994 | S. cerevisiae deletion strains, locus YOR270C, strain vph1, active compounds read low 1.02 | S. cerevisiae deletion strains, locus YOR290C, strain snf2, active compounds read low 1.01 | S. cerevisiae deletion strains, locus YOR316C, strain cot1, active compounds read low 0.986 | S. cerevisiae deletion strains, locus YPL051W, strain arl3, active compounds read low 0.997 | S. cerevisiae deletion strains, locus YPL055C, strain LGE1, active compounds read low 0.984 | S. cerevisiae deletion strains, locus YPL078C, strain atp4, active compounds read low 1 | S. cerevisiae deletion strains, locus YPL106C, strain sse1, active compounds read low 0.993 | S. cerevisiae deletion strains, locus YPL240C, strain hsp82, active compounds read low 0.98 | S. cerevisiae deletion strains, locus YPL241C, strain CIN2, active compounds read low 1 | S. cerevisiae deletion strains, locus YPL256C, strain CLN2, active compounds read low 1.01 | S. cerevisiae deletion strains, locus YPR119W, strain clb2, active compounds read low 0.999 | S. cerevisiae deletion strains, locus YPR141C, strain kar3, active compounds read low 0.986 | S. cerevisiae deletion strains, locus YPR163C, strain tif3, active compounds read low 1 | S. cerevisiae deletion strains, locus YPR167C, strain met16, active compounds read low 0.985 | S. cerevisiae deletion strains, strain wtn01, active compounds read low 0.989 | S. cerevisiae strains, strain wild type, active compounds read low 1
